Results: the supplement of paper PMC11732987, “Enantioselective OTUD7B fragment discovery through chemoproteomics screening and high-throughput optimisation” (Communications Chemistry, 2025)

Assays:
Assay in all cases: log2 ratio of Biotin-Ahx-Ub-VS probe labelling (fragment/DMSO); higher = less target engagement (more negative = stronger competition), active = hit call of the paper (q ≤ 0.05, log2 ratio ≤ -1)
Conditions in all cases: compound concentration: 200 uM; treatment time: 3 h
[1] = target: USP34 (UniProt Q70CQ2)
How it was run: (§1)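 Each value is an average log2 ratio of fragment to vehicle, tested by unpaired t-test. The underlying Spectronaut label-free quantities were global-median-normalised, and only proteins with ≥2 unique peptides were included. Triplicate HEK293T lysate samples (495 µg) were exposed to fragment at 200 µM or vehicle for 3 h, then to Biotin-Ahx-Ub-VS at 0.5 µM final for 1 h, before NeutrAvidin enrichment of labelled DUBs, LysC and trypsin digestion, and diaPASEF LC-MS/MS.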

[2] = target: T1, USP36 (UniProt Q9P275)
T1 sequence (whole entry): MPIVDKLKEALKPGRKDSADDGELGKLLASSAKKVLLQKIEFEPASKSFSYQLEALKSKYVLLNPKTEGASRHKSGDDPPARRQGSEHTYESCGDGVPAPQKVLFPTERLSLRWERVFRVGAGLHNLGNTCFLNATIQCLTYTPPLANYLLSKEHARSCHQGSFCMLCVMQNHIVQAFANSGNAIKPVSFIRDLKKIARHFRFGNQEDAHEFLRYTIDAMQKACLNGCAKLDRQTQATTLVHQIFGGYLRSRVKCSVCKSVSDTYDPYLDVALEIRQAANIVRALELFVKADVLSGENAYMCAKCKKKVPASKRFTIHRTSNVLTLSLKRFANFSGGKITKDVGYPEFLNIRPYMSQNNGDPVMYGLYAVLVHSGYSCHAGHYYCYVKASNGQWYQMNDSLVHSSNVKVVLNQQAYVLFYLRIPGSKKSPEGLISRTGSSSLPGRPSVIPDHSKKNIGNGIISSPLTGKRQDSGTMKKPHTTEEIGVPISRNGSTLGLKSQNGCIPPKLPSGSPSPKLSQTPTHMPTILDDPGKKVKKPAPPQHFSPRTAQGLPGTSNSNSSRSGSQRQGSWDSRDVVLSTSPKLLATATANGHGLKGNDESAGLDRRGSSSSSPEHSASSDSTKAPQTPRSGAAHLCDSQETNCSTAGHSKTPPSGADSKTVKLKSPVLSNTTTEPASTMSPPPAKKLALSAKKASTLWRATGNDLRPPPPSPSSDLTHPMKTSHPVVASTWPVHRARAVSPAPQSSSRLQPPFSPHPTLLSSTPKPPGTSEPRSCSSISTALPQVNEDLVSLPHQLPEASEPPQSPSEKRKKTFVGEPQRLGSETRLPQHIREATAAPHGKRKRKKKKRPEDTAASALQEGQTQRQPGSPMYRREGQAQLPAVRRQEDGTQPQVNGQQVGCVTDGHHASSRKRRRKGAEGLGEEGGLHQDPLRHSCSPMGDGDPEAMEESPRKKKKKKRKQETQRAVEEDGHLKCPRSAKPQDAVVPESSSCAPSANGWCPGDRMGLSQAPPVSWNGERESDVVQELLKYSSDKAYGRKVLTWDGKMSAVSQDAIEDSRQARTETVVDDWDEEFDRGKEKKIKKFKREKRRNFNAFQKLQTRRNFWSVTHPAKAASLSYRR
How it was run: as §1

[3] = target: T2, USP38 (UniProt Q8NB14)
T2 sequence (whole entry): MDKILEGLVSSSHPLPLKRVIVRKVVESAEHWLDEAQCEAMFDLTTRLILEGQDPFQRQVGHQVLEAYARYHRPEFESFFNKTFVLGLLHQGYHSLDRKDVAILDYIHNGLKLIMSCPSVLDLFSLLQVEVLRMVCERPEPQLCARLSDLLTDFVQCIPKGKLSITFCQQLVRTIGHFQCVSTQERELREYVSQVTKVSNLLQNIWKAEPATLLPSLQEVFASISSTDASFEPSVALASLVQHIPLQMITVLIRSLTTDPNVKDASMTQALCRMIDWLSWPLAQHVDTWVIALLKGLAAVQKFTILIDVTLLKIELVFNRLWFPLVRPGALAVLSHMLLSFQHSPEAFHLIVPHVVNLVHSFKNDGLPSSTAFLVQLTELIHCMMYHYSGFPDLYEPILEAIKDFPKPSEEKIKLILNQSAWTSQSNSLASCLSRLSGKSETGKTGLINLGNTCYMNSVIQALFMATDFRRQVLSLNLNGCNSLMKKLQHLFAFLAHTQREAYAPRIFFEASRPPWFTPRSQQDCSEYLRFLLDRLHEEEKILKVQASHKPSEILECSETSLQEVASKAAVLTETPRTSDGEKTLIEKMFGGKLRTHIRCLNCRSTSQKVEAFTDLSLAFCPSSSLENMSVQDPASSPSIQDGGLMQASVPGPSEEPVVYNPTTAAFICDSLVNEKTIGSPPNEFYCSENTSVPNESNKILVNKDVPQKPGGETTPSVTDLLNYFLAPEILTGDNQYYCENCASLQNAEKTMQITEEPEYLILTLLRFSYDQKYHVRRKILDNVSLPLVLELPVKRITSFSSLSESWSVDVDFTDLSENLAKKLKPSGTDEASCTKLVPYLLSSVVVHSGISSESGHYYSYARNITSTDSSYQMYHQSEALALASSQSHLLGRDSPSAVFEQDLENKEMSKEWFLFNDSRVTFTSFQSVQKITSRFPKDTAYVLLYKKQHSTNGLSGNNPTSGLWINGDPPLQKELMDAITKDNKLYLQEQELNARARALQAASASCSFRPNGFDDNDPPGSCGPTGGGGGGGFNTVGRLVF
How it was run: as §1

[4] = target: T3, USP39 (UniProt Q53GS9)
T3 sequence (whole entry): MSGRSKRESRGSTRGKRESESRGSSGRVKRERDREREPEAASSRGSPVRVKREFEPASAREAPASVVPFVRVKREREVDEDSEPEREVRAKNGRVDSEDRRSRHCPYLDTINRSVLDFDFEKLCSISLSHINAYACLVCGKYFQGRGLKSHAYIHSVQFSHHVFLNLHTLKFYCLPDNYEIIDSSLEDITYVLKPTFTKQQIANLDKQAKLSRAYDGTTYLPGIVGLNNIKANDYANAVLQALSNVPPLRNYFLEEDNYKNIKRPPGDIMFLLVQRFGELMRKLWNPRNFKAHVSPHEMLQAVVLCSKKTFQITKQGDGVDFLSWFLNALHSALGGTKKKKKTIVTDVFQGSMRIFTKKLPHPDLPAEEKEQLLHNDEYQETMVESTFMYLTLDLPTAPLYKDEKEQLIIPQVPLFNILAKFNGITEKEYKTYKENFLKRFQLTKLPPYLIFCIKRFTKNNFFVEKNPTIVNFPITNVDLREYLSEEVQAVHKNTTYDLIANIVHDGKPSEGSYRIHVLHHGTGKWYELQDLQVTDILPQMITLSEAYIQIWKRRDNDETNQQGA
How it was run: as §1

[5] = target: T4, USP4 (UniProt Q13107)
T4 sequence (whole entry): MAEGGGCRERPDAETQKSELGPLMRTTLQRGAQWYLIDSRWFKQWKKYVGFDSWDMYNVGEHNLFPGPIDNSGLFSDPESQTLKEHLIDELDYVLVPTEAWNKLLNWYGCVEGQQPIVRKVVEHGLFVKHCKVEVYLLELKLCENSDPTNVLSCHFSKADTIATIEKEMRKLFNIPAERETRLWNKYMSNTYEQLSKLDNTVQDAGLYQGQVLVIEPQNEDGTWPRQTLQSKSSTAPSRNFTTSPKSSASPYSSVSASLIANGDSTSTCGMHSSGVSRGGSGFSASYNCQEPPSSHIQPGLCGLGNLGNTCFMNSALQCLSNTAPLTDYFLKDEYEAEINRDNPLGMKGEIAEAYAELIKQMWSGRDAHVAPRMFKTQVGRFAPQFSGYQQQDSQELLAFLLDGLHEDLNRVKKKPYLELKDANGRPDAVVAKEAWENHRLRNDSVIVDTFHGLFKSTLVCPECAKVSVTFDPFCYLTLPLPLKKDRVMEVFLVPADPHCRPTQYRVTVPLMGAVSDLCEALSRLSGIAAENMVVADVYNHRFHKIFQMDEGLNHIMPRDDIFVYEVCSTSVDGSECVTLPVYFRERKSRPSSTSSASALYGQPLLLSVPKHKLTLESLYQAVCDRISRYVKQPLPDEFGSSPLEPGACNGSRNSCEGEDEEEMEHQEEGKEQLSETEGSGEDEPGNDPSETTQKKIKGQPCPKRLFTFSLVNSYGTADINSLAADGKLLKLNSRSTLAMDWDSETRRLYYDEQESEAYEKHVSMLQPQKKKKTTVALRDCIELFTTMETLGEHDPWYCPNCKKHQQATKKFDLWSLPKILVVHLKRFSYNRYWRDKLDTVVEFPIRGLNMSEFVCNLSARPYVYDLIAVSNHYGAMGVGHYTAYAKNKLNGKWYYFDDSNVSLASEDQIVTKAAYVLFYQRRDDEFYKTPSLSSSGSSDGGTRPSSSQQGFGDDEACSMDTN
How it was run: as §1

Measured: log2 ratio of Biotin-Ahx-Ub-VS probe labelling

USP34, sequence (Q70CQ2 whole entry, the tested form may be a part): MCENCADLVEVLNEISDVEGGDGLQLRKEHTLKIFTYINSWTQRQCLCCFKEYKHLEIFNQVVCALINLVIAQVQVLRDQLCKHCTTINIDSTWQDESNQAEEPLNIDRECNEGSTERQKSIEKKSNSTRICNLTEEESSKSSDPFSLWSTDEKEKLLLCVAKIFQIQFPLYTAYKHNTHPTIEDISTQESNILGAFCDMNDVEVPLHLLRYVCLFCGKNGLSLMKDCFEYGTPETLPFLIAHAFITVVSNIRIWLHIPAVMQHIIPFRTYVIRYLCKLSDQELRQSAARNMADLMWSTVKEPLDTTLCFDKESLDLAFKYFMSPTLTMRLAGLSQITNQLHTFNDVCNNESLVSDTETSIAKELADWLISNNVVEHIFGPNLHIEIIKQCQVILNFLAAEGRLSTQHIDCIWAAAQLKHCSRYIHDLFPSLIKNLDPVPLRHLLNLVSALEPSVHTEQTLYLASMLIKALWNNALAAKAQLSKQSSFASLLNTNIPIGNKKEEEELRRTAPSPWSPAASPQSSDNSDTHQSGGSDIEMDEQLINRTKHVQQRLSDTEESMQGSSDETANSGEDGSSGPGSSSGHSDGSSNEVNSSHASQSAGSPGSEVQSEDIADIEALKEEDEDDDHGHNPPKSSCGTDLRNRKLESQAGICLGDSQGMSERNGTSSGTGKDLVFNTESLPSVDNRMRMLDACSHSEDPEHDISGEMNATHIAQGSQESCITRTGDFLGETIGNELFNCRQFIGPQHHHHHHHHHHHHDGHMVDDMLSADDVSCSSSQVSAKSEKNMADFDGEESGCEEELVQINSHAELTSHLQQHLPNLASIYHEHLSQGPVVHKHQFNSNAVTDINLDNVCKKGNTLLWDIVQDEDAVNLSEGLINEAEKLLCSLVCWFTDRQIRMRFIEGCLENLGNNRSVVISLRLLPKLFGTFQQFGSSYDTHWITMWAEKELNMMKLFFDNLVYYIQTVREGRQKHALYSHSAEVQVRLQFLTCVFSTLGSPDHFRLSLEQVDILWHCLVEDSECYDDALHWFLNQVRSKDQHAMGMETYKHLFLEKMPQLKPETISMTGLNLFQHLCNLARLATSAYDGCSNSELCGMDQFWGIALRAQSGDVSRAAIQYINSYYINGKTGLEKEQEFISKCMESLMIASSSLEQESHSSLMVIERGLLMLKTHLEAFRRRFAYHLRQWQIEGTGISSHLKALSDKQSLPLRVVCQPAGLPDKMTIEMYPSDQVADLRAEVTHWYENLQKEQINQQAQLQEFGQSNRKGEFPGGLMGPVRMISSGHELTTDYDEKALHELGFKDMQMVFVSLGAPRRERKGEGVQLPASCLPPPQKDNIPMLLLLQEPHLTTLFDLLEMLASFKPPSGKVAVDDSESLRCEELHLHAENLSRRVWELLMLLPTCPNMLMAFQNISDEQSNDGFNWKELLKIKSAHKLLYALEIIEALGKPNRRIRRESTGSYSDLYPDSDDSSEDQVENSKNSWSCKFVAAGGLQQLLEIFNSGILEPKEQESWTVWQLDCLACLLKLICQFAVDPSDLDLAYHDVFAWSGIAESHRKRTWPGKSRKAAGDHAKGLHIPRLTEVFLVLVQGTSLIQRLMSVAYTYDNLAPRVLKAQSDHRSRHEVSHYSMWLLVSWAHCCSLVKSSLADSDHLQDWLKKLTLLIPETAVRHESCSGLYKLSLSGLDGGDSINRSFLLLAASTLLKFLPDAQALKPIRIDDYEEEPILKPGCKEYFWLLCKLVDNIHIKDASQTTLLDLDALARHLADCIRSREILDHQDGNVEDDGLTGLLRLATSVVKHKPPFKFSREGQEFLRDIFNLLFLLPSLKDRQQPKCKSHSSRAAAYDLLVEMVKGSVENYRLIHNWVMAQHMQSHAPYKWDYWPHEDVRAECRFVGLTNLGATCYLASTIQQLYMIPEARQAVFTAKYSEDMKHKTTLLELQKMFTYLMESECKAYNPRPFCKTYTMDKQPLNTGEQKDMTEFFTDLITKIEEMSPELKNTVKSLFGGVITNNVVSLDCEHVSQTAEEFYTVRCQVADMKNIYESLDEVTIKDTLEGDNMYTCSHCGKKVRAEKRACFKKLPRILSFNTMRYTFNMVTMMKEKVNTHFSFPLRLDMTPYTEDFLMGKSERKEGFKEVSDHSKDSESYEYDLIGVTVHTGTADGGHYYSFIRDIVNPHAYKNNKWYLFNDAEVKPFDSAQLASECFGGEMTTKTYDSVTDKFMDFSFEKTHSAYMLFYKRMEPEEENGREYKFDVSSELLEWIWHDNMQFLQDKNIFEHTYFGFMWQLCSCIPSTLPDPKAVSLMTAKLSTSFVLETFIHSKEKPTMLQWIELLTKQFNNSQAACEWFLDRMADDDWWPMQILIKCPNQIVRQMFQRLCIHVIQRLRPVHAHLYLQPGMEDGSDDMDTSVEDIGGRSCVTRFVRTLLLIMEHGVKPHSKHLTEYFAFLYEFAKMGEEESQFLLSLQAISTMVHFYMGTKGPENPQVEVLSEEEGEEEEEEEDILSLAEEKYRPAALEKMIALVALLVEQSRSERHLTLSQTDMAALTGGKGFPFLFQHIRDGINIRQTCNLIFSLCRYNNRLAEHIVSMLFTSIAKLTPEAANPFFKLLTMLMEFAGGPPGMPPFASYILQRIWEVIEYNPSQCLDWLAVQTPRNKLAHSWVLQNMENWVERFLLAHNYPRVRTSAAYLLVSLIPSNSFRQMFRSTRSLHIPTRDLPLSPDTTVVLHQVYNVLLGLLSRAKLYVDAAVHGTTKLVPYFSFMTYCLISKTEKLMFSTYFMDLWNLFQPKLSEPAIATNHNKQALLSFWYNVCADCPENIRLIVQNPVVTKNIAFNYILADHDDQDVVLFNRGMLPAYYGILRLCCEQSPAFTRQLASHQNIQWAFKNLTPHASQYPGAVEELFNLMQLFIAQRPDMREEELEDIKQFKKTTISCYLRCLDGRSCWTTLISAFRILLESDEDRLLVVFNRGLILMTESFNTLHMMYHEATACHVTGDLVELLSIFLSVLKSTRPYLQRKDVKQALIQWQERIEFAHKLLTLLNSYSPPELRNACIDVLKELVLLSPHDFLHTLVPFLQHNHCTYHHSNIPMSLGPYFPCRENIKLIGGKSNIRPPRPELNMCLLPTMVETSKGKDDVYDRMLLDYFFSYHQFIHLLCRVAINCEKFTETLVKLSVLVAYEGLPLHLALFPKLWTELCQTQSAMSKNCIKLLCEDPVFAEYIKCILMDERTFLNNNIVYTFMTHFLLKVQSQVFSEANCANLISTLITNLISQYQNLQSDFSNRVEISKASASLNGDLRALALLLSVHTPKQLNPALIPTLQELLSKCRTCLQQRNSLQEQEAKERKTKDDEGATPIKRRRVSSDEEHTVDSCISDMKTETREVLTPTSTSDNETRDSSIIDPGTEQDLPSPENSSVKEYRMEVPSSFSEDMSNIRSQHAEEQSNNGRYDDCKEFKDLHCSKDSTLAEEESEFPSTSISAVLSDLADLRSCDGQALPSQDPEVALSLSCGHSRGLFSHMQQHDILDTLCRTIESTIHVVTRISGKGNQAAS

Cn1cc(CN(Cc2ccc(Cl)cc2)C(=O)CCl)cn1
inactive: [1] -0.228 | [2] 0.253 | [3] -0.245 | [4] -0.193 | [5] -0.316
